Where “and” joins values, the source holds several entries; their conditions need not be identical. Equal entries are not always repeated. Among all 5,500 compounds or so, about 2,000 (36%) were called active. About 18% were inconclusive and are not listed. No stated cut-off is given here; in the data, active means normalized growth mostly below about 0.91 (no sharp cut-off); inconclusive means no clear call, values can overlap the other calls; inactive means mostly above about 0.92. The list shows a part of the results.
Test: chemical genetic growth profiling, strain panel (AID 1159580);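 further: tested at 20 µM; growth read once vehicle control cultures reached saturation at 30 °C; 1 = growth at the plate median or of vehicle wells; lower values mean less growth of the strain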
Settings: S. cerevisiae deletion strains, growth OD

Measured: normalized growth

CC1COc2c(N3CCN(C)CC3)c(F)cc3c(=O)c(C(=O)O)cn1c23 (stereo not drawn)
inactive: locus YAL013W, strain DEP1, hits give low values 0.993 | locus YAL021C, strain ccr4, hits give low values 0.99 | locus YAL026C, strain drs2, hits give low values 0.987 | locus YAL030W, strain snc1, hits give low values 0.988 | locus YAL040C, strain CLN3, hits give low values 1.03 | locus YBL061C, strain skt5, hits give low values 0.983 | locus YBR009C, strain hhf1, hits give low values 1 | locus YBR021W, strain FUR4, hits give low values 1.01 | locus YBR023C, strain chs3, hits give low values 0.98 | locus YBR171W, strain sec66, hits give low values 0.964 | locus YBR229C, strain ROT2, hits give low values 1.01 | locus YBR231C, strain swc5, hits give low values 0.991 | locus YBR279W, strain paf1, hits give low values 0.992 | locus YCL011C, strain gbp2, hits give low values 0.98 | locus YCL016C, strain dcc1, hits give low values 0.985 | locus YCL029C, strain bik1, hits give low values 1.01 | locus YCL061C, strain MRC1 (second series), hits give low values 1 | locus YCL061C, strain MRC1, hits give low values 0.982 | locus YCL069W, strain vba3, hits give low values 0.99 | locus YCR088W, strain abp1, hits give low values 0.986 | locus YDL005C, strain med2, hits give low values 0.974 | locus YDL035C, strain GPR1, hits give low values 1.03 | locus YDL040C, strain nat1, hits give low values 0.988 | locus YDL074C, strain BRE1, hits give low values 1.02 | locus YDL101C, strain DUN1, hits give low values 1.01 | locus YDL134C, strain PPH21, hits give low values 1.01 | locus YDL185W, strain tfp1, hits give low values 1.05 | locus YDL192W, strain arf1, hits give low values 1.01 | locus YDR001C, strain nth1, hits give low values 0.982 | locus YDR069C, strain doa4, hits give low values 1.01 | locus YDR101C, strain arx1, hits give low values 1 | locus YDR137W, strain rgp1, hits give low values 0.954 | locus YDR159W, strain sac3, hits give low values 1.01 | locus YDR162C, strain NBP2, hits give low values 1.01 | locus YDR195W, strain ref2 0.996 | locus YDR297W, strain sur2, hits give low values 0.985 | locus YDR318W, strain mcm21, hits give low values 1.01 | locus YDR334W, strain swr1, hits give low values 0.975 | locus YDR335W, strain msn5, hits give low values 0.997 | locus YDR363W, strain ESC2, hits give low values 1.01 | locus YDR388W, hits give low values 1.01 | locus YDR392W, strain spt3, hits give low values 0.903 | locus YDR502C, strain sam2, hits give low values 1.01 | locus YEL003W, strain gim4, hits give low values 1 | locus YEL037C, strain rad23, hits give low values 0.979 | locus YEL061C, strain CIN8 (second series), hits give low values 0.985 | locus YEL061C, strain CIN8, hits give low values 1.01 | locus YER002W, strain NOP16, hits give low values 0.981 | locus YER015W, strain faa2, hits give low values 0.99 | locus YER016W, strain bim1, hits give low values 1.01 | locus YER110C, hits give low values 1.02 | locus YER111C, strain swi4, hits give low values 0.983 | locus YER155C, strain BEM2 (second series), hits give low values 0.978 | locus YER155C, strain BEM2, hits give low values 1.01 | locus YER167W, strain BCK2, hits give low values 1.01 | locus YFR010W, strain ubp6, hits give low values 0.978 | locus YGL078C, strain dbp3, hits give low values 1.01 | locus YGL086W, strain mad1, hits give low values 1 | locus YGL167C, strain pmr1, hits give low values 0.985 | locus YGL173C, strain kem1, hits give low values 0.975 | locus YGL227W, strain vid30, hits give low values 0.991 | locus YGL240W, strain doc1, hits give low values 0.996 | locus YGL248W, strain PDE1, hits give low values 1 | locus YGL253W, strain hxk2, hits give low values 0.995 | locus YGR135W, strain pre9, hits give low values 1.01 | locus YGR229C, strain SMI1, hits give low values 1.03 | locus YGR252W, strain gcn5, hits give low values 1.01 | locus YHR013C, strain ard1, hits give low values 0.961 | locus YHR027C, strain rpn1, hits give low values 0.986 | locus YHR030C, strain SLT2, hits give low values 1.01 and 0.988 | locus YHR079C, strain IRE1 (second series), hits give low values 1.01 | locus YHR079C, strain IRE1, hits give low values 0.988 | locus YHR094C, strain hxt1, hits give low values 1.02 | locus YHR129C, strain ARP1, hits give low values 1 | locus YHR142W, strain chs7, hits give low values 0.956 | locus YHR200W, strain rpn10, hits give low values 1.01 | locus YIL066C, strain RNR3, hits give low values 1.01 | locus YIL073C, strain SPO22, hits give low values 1.1 | locus YIL125W, strain kgd1, hits give low values 1.01 | locus YIR030C, strain dcg1, hits give low values 1.01 | locus YJL092W, strain hpr5, hits give low values 0.983 | locus YJL095W, strain BCK1 (second series), hits give low values 0.993 | locus YJL095W, strain BCK1, hits give low values 1 and 0.976 | locus YJL115W, strain asf1, hits give low values 0.971 | locus YJL129C, strain trk1, hits give low values 0.987 | locus YJL134W, strain LCB3, hits give low values 1.01 | locus YJL154C, strain vps35, hits give low values 0.982 | locus YJL164C, strain tpk1, hits give low values 0.987 | locus YJL166W, strain qcr8, hits give low values 0.969 | locus YJL168C, strain set2, hits give low values 1.01 | locus YJL187C, strain SWE1 (second series), hits give low values 1 | locus YJL187C, strain SWE1, hits give low values 0.987 | locus YJR043C, strain POL32, hits give low values 1.02

Reference: PubChem BioAssay AID1159580 (chemical genetic matrix, 2015)
